# Publication PMC5700166
# Columns and labels:
# Experiment in all cases: protein-binding microarray (PBM); PBM: ~300 nM protein, 6 mM HEPES pH 7.8, 80 mM KCl, 0.5 mM EDTA, 0.5 mM EGTA, 6% glycerol, 35 ng/ul poly-dIdC, 1% milk, 1 h, room temperature; Ap Aiptasia and Nv Nematostella (sea anemones) / Co Capsaspora / Aq Amphimedon (sponge) / Dm Drosophila / Hu human; RHD is the Rel homology domain; high values mean tight binding
# Details in all cases: dsDNA, one strand shown
# [1] = biological target: T1, GST-Ap-NF-kB RHD (Exaiptasia pallida (Aiptasia), UniProt A0A913YAJ5 2-422)
# T1 sequence: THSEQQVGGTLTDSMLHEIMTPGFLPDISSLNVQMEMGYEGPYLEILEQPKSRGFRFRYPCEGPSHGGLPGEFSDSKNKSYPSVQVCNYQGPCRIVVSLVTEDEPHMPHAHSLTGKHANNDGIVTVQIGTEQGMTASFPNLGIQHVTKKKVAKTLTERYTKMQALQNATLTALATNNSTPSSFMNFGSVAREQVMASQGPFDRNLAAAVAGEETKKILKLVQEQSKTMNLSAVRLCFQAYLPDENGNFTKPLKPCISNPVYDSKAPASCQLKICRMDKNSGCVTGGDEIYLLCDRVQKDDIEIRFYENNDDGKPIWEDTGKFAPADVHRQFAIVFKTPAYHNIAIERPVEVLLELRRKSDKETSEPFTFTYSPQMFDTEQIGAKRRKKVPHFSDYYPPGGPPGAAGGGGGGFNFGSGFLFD
# [2] = biological target: T2, GST-Nv-NF-kB (Cys allele) (Nematostella vectensis, UniProt E5G601 2-411)
# T2 sequence: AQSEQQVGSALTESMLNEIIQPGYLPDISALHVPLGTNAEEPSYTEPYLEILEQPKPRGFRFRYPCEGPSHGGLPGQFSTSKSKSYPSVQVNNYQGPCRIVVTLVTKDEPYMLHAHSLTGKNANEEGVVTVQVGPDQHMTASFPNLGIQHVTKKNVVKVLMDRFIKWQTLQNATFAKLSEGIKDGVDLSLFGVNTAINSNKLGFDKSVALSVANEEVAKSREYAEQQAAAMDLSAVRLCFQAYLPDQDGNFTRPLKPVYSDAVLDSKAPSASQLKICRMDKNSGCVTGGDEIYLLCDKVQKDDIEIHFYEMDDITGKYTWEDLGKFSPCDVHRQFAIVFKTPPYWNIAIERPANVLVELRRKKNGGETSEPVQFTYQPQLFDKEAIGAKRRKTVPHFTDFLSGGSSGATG
# [3] = biological target: T3, GST-Dm-Relish (Drosophila melanogaster, UniProt Q94527 99-473)
# T3 sequence: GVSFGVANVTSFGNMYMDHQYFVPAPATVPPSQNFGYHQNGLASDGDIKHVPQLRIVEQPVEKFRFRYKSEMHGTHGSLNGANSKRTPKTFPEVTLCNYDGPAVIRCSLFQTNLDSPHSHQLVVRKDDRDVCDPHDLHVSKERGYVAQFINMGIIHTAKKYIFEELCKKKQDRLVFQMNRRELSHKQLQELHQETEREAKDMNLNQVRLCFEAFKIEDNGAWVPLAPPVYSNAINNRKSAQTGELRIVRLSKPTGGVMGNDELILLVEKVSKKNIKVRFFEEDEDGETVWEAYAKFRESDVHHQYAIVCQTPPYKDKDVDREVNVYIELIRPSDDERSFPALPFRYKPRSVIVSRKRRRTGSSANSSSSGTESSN
# [4] = biological target: T4, GST-Aq-NF-kB (Amphimedon queenslandica, UniProt A9Y5G7 2-389)
# T4 sequence: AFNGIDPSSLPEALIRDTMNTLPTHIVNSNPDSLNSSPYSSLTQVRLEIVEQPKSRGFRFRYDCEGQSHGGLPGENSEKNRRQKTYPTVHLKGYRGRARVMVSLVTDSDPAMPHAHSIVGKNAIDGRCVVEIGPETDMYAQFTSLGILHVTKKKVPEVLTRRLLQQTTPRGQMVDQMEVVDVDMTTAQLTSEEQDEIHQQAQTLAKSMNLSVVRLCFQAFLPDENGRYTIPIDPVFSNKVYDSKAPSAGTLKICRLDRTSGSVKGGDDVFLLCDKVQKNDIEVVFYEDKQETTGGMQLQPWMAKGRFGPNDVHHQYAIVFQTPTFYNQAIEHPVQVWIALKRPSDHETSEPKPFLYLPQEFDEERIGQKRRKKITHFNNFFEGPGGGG
Sequence,binding signal [1],binding signal [2],binding signal [3],binding signal [4]
CCGATTAACATCATTAGGGTATTTGATGTTAATCGGGTCTTGATTCGCTTGACGCTGCTG,2.55 z-score,3.98 z-score,1.47 z-score,3.54 z-score
CCGATTAACATCAGGAATTCACCTGATGTTAATCGGGTCTTGATTCGCTTGACGCTGCTG,1.52 z-score,3.06 z-score,6.05 z-score,4.83 z-score
CCGATTAACATCAGGCAAGTCCCTGATGTTAATCGGGTCTTGATTCGCTTGACGCTGCTG,3.63 z-score,3.87 z-score,2.41 z-score,5.74 z-score
CCGATTAACATCAGGGATTCCAATGATGTTAATCGGGTCTTGATTCGCTTGACGCTGCTG,1.68 z-score,1 z-score,5.16 z-score,1.78 z-score
CCGATTAACATCAGGGGTTTAACTGATGTTAATCGGGTCTTGATTCGCTTGACGCTGCTG,2.44 z-score,2.32 z-score,3.3 z-score,3.04 z-score
CCGATTAACATCAGGAAAACCCATGATGTTAATCGGGTCTTGATTCGCTTGACGCTGCTG,2.63 z-score,2.25 z-score,4.78 z-score,4.02 z-score
CCGATTAACATCAGGAATAACCCTGATGTTAATCGGGTCTTGATTCGCTTGACGCTGCTG,1.87 z-score,2.62 z-score,3.23 z-score,5.81 z-score
CCGATTAACATCAGAAAAAACCCTGATGTTAATCGGGTCTTGATTCGCTTGACGCTGCTG,3.95 z-score,4.93 z-score,6.15 z-score,6.47 z-score
CCGATTAACATCAAGGGAAGCCCTGATGTTAATCGGGTCTTGATTCGCTTGACGCTGCTG,2.12 z-score,1.83 z-score,7.5 z-score,3.99 z-score
CCGATTAACATCAGGGCATTACCTGATGTTAATCGGGTCTTGATTCGCTTGACGCTGCTG,1.29 z-score,1.87 z-score,3.33 z-score,4.51 z-score
CCGATTAACATCAAAATTTCACCTGATGTTAATCGGGTCTTGATTCGCTTGACGCTGCTG,1.14 z-score,2.14 z-score,2.34 z-score,1.7 z-score
CCGATTAACATCAATGGGTTTTCTGATGTTAATCGGGTCTTGATTCGCTTGACGCTGCTG,1.73 z-score,1.21 z-score,2.88 z-score,1.85 z-score
CCGATTAACATCAGAAATTTACCTGATGTTAATCGGGTCTTGATTCGCTTGACGCTGCTG,1.1 z-score,2.05 z-score,2.77 z-score,2.09 z-score
CCGATTAACATCAAGGAAAACCCTGATGTTAATCGGGTCTTGATTCGCTTGACGCTGCTG,2.67 z-score,2.33 z-score,4.56 z-score,4.66 z-score
